Holding throughout (assay): DAPPL (digital affinity profiling via proximity ligation, sequencing); 10 mM Tris-HCl pH 7.5, 50 mM NaCl, 1 mM DTT, 4% glycerol, room temperature, 30 min; GST-TFs on glutathione beads, 16-mer random dsDNA library, 0.1% formaldehyde crosslink after washing; high values mean tight binding
The target in test [1] is T1, FLI1 (Homo sapiens, UniProt Q01543 1-452).
T1 sequence: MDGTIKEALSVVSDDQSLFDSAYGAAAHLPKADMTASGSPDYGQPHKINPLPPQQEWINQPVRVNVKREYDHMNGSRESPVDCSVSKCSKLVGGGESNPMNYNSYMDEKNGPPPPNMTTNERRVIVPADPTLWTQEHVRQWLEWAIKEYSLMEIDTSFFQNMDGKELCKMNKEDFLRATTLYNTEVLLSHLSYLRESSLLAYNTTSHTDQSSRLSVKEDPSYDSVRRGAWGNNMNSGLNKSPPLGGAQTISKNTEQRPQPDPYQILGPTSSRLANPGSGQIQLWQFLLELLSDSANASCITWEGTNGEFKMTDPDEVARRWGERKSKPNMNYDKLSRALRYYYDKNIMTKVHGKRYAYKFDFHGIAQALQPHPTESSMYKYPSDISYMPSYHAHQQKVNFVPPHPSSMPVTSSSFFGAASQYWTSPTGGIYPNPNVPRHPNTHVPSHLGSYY
The following applies: protein: recombinant; tags: N-terminal GST; dsDNA, one strand shown. In a few lines: (§1)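 Sequencing on an Illumina NextSeq500 followed washing, crosslinking with 0.1% formaldehyde, proximity ligation (BsaI/T4 ligase, 1 h, 37 °C) and PCR amplification of pools that had been incubated for 30 min at room temperature with 200 nmole of a random double-stranded 16-mer DNA library in Tris/NaCl/DTT/glycerol buffer. Each pool held DNA-barcoded human transcription factors, expressed in yeast as GST fusions and captured on glutathione beads, plus a tag-only sample. Binding signal is a hexamer's read frequency for a factor divided by its frequency in the tag-only sample.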

The target in test [2] is T2, ELK1 (Homo sapiens, UniProt P19419 1-428).
T2 sequence: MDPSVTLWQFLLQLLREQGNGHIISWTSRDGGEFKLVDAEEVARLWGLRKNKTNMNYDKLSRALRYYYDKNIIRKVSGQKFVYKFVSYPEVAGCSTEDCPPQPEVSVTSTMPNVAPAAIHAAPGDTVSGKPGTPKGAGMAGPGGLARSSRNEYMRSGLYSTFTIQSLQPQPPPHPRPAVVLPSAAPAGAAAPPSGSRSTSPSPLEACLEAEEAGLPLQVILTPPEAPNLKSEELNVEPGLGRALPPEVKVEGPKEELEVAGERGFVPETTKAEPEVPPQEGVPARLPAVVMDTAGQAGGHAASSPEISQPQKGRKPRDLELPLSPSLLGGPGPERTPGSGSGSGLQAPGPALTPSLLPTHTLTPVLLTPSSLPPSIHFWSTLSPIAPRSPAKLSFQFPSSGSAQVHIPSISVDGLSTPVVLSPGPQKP
The settings on record: protein: recombinant; tags: N-terminal GST; dsDNA, one strand shown. In a few lines:
as §1

In test [3] the target is ELF1 (Homo sapiens, UniProt P32519 1-619). The following applies: protein: recombinant; tags: N-terminal GST; dsDNA, one strand shown. The method in brief:
as §1

Test [4] addresses SPI1 (Homo sapiens, UniProt P17947 1-270). The settings on record: protein: recombinant; tags: N-terminal GST; dsDNA, one strand shown. The method in brief:
as §1

For test [5], the target named is SPIB (Homo sapiens, UniProt Q01892 1-262). The settings on record: protein: recombinant; tags: N-terminal GST; dsDNA, one strand shown. In a few lines:
as §1

The target in test [6] is T3, ELK3 (Homo sapiens, UniProt P41970 1-407).
T3 sequence: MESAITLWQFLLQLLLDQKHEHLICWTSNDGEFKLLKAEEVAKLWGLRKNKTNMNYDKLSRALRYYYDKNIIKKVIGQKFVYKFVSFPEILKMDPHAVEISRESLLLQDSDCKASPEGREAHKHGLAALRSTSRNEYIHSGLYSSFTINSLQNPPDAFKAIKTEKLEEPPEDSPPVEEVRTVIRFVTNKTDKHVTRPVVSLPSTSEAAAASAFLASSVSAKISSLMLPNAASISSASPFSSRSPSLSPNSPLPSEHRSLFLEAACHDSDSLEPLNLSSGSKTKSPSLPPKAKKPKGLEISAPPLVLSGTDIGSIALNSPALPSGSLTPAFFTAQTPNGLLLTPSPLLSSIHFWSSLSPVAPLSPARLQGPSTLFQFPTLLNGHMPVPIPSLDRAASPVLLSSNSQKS
The settings on record: protein: recombinant; tags: N-terminal GST; dsDNA, one strand shown. In a few lines: as §1

In test [7] the target is T4, FEV (Homo sapiens, UniProt Q99581 1-238).
T4 sequence: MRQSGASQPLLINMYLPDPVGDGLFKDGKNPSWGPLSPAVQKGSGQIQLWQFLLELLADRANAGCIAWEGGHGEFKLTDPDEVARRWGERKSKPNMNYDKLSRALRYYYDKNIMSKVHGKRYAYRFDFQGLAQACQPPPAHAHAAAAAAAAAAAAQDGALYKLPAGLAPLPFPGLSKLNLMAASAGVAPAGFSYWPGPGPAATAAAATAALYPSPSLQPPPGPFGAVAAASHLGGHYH
The settings on record: protein: recombinant; tags: N-terminal GST; dsDNA, one strand shown. In a few lines:
as §1

For test [8], the target named is ETV5 (Homo sapiens, UniProt P41161 1-510). The settings on record: protein: recombinant; tags: N-terminal GST; dsDNA, one strand shown. In a few lines:
as §1

Test [9] has as its target HSF1 (Homo sapiens, UniProt Q00613 1-529). The settings on record: protein: recombinant; tags: N-terminal GST; chain copies: 3; dsDNA, one strand shown. The method in brief:
as §1

Test [10] concerns the target T5, SPIC (Homo sapiens, UniProt Q8N5J4 1-248).
T5 sequence: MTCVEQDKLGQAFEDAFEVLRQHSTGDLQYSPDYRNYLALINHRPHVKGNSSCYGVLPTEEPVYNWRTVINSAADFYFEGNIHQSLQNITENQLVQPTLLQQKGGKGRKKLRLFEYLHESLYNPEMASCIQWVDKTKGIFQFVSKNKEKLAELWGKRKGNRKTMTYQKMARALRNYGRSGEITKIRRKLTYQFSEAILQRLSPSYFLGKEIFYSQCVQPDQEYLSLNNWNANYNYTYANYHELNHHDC
The following applies: protein: recombinant; tags: N-terminal GST; dsDNA, one strand shown. The method in brief:
as §1

Test [11] concerns the target ELF4 (Homo sapiens, UniProt Q99607 1-663). The settings on record: protein: recombinant; tags: N-terminal GST; dsDNA, one strand shown. The method in brief: as §1
Test [12] concerns the target T6, ELK4 (Homo sapiens, UniProt P28324-2 1-405).
T6 sequence: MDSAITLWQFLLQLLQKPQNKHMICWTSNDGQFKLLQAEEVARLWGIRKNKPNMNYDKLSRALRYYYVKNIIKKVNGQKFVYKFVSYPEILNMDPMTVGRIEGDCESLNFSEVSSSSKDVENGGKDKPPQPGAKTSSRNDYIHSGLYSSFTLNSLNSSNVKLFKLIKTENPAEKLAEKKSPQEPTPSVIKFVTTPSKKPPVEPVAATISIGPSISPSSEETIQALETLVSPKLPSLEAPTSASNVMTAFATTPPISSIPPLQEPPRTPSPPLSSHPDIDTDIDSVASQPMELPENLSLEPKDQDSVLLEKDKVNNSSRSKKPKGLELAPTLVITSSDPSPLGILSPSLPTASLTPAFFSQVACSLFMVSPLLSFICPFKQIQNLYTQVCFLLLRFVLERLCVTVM
The settings on record: protein: recombinant; tags: N-terminal GST; dsDNA, one strand shown. In a few lines:
as §1

In test [13] the target is T7, ETV2 (Homo sapiens, UniProt O00321 1-342).
T7 sequence: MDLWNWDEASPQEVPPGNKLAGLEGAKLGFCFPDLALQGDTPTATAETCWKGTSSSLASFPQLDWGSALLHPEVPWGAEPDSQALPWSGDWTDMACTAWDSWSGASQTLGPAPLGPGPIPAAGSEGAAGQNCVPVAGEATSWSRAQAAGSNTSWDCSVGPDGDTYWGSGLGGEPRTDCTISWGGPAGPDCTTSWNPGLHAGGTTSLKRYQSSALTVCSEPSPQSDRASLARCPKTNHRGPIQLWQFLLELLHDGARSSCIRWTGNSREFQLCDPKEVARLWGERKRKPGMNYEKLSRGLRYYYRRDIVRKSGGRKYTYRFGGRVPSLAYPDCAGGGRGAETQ
The following applies: protein: recombinant; tags: N-terminal GST; dsDNA, one strand shown. The method in brief:
as §1

Test [14] concerns the target T8, ELF3 (Homo sapiens, UniProt P78545 1-371).
T8 sequence: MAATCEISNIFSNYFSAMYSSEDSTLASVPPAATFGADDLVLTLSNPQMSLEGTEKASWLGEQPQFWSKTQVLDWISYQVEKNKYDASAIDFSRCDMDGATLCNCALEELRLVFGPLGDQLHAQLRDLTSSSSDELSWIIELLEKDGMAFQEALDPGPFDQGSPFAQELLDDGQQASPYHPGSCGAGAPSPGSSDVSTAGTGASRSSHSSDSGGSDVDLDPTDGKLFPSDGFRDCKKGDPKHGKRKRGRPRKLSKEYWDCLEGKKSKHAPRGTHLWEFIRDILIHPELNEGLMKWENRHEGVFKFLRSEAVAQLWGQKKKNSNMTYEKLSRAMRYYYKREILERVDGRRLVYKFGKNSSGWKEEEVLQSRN
The following applies: protein: recombinant; tags: N-terminal GST; dsDNA, one strand shown. The method in brief:
as §1

In test [15] the target is CRX (Homo sapiens, UniProt O43186 1-299). The settings on record: protein: recombinant; tags: N-terminal GST; dsDNA, one strand shown. The method in brief:
as §1

The target in test [16] is ETV1 (Homo sapiens, UniProt P50549 1-477). The following applies: protein: recombinant; tags: N-terminal GST; dsDNA, one strand shown. The method in brief: as §1
Chain of ETV1 (P50549 whole entry): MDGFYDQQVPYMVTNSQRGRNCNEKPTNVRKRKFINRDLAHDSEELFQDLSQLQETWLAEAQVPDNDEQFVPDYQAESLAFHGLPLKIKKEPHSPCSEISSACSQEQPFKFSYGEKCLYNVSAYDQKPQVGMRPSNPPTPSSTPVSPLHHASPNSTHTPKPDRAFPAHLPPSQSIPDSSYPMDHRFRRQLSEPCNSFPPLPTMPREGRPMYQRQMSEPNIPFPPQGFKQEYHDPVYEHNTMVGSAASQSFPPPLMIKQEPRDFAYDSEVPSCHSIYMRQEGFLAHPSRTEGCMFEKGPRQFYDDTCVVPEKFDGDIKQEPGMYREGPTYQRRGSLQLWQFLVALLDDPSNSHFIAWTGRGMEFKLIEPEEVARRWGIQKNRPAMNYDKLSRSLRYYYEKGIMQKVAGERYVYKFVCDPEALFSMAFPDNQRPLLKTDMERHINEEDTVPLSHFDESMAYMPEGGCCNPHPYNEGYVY

Chain of ELF1 (P32519 whole entry): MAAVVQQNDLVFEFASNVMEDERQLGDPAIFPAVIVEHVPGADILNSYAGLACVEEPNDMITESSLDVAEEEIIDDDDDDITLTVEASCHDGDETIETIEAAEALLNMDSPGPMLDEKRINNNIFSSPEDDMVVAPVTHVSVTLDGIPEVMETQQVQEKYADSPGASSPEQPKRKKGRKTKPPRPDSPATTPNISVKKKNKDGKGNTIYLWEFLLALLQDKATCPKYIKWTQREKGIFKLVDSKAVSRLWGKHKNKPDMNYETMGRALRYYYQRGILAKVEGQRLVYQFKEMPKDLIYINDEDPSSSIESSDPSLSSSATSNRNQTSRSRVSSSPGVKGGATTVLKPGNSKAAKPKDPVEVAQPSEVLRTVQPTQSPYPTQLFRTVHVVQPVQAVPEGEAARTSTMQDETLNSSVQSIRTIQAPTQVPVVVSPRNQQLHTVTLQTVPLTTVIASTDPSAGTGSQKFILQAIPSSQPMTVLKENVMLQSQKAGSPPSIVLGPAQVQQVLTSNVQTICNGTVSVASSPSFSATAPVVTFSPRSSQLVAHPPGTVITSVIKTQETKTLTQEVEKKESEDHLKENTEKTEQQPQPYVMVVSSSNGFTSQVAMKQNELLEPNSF
Chain of SPIB (Q01892 whole entry): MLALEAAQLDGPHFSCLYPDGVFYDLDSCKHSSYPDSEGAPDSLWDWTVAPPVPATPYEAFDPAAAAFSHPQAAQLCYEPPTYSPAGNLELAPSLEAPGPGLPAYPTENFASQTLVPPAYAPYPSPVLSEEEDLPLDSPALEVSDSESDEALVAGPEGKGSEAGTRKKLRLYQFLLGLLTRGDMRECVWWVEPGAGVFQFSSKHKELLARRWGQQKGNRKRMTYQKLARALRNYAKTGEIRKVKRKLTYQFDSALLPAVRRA
Chain of CRX (O43186 whole entry): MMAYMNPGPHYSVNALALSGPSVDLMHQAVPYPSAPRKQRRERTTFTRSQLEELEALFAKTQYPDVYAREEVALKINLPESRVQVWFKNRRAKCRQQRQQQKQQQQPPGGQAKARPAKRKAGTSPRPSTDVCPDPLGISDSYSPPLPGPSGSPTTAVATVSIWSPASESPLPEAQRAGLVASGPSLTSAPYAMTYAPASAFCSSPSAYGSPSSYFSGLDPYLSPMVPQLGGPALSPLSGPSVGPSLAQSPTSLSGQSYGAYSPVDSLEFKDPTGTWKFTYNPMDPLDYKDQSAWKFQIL
Chain of ELF4 (Q99607 whole entry): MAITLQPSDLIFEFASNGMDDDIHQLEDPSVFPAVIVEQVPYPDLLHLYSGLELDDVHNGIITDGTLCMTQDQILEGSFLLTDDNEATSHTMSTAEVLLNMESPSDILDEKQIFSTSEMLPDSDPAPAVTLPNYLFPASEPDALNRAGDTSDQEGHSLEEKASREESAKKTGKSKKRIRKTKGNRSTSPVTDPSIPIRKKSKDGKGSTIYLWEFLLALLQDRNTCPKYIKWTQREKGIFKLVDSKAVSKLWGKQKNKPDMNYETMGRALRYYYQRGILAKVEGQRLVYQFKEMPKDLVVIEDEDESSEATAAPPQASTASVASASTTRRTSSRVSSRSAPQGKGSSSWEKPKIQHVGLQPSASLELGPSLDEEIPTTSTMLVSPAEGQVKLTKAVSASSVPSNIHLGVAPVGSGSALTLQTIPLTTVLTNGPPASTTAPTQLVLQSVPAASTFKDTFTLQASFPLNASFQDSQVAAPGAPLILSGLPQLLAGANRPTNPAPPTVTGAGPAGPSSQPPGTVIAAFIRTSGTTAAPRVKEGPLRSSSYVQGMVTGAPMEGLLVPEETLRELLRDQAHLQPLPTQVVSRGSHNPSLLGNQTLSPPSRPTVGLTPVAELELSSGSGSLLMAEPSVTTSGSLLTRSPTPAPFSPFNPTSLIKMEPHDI
Chain of ETV5 (P41161 whole entry): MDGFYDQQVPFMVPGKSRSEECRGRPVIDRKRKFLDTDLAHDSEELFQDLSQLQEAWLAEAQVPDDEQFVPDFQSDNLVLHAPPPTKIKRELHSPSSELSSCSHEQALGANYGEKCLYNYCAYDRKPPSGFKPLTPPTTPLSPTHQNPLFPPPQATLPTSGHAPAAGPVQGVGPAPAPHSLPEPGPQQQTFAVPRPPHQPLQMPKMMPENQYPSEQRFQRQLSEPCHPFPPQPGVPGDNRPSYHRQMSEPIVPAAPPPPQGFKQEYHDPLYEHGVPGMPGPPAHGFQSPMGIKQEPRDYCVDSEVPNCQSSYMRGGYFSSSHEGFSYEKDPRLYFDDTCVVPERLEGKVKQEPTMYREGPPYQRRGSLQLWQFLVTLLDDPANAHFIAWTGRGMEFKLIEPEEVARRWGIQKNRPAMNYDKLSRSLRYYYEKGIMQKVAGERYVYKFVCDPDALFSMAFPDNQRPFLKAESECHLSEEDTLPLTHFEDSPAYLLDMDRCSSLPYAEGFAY
Chain of HSF1 (Q00613 whole entry): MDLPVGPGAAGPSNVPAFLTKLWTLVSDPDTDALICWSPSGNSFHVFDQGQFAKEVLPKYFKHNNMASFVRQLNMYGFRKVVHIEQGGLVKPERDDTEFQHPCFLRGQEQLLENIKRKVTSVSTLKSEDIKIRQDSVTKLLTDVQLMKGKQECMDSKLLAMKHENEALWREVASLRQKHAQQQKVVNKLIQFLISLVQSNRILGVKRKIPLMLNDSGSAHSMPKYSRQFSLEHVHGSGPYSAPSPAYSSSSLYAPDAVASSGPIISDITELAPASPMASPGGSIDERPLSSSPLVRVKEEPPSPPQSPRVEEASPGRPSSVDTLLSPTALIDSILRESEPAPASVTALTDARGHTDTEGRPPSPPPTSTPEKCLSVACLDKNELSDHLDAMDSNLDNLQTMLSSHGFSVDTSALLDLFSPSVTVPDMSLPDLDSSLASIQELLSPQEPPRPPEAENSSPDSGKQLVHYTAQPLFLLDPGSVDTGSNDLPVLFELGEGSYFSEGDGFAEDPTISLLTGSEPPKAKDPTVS

In the case of TTCCAG, the binding signal in test [1] was 1.03 fold enrichment (6-mer frequency, TF over GST control); in test [2] it was 1.02 fold enrichment (6-mer frequency, TF over GST control); in [3], 1.02 fold enrichment (6-mer frequency, TF over GST control); in test [4], 1.05 fold enrichment (6-mer frequency, TF over GST control); in test [5], 1.1 fold enrichment (6-mer frequency, TF over GST control); in [6], 1.07 fold enrichment (6-mer frequency, TF over GST control). The binding signal is 1.05 fold enrichment (6-mer frequency, TF over GST control) in test [7]; 1.06 fold enrichment (6-mer frequency, TF over GST control) in [8]; 3.69 fold enrichment (6-mer frequency, TF over GST control) in [9]; 1.02 fold enrichment (6-mer frequency, TF over GST control) in test [10]; 1.17 fold enrichment (6-mer frequency, TF over GST control) in test [11]; 1.15 fold enrichment (6-mer frequency, TF over GST control) in test [12]. Moreover, the binding signal in test [13] was 1.12 fold enrichment (6-mer frequency, TF over GST control); in test [14], 1.05 fold enrichment (6-mer frequency, TF over GST control); in test [15] it was 1.68 fold enrichment (6-mer frequency, TF over GST control); in [16], 1.05 fold enrichment (6-mer frequency, TF over GST control).

These data come from publication PMC7862700, “An all-to-all approach to the identification of sequence-specific readers for epigenetic DNA modifications on cytosine”.
